Experimental data taken from PubChem BioAssay (NCATS).
Results filed as inconclusive are left out. Activity calls are given as the source filed them. Unless noted, calls follow the shape of the dose curve; as a rule, active = well fitted curve in the direction sought with a large enough effect; inconclusive = small, poorly fitted or top-dose-only effect, or another doubt; inactive = no such curve, though single readings can be large; an effect the other way counts as inactive or inconclusive.

Columns and labels:
[1] = qHTS for Inhibitors of Plasmodium falciparum (DD2) proliferation (AID 504314);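 also: parasite DNA measured by SYBR Green fluorescence after red cell lysis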
Procedure, shortened: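 Normalization used 0.29 uM artemisinin as full inhibition and DMSO as baseline. Parasitized erythrocytes were exposed to compounds for 72 h (37C, 5% CO2), then lysed with saponin/Triton buffer containing SYBR Green I.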

[2] = qHTS for Inhibitors of Plasmodium falciparum (GB4) proliferation (AID 504315); also: nearly all actives have a fitted effect of over 50% in size
Procedure, shortened: (§1)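 Parasite growth measured as SYBR Green DNA fluorescence (ex 485, em 535 nm) after overnight lysis following 72 h culture at 37 °C, 0.3% parasitemia, 2.5% hematocrit. Values normalized against DMSO and 0.29 uM artemisinin controls, with plate-stack correction.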

[3] = qHTS for Inhibitors of Plasmodium falciparum (7G8) proliferation (AID 504316); also: series mostly up to about 6.7 µM; nearly all actives have a fitted effect of over 65% in size
Procedure, shortened: as §1

[4] = qHTS for Inhibitors of Plasmodium falciparum (HB3) proliferation (AID 504318); also: nearly all actives have a fitted effect of over 60% in size
Procedure, shortened: as §1

[5] = qHTS for Inhibitors of Plasmodium falciparum (CP250) proliferation (AID 504320)
Procedure, shortened: as §1

[6] = biological target: Atrial natriuretic peptide receptor 1 (Homo sapiens) (UniProt P16066); test: Natriuretic polypeptide receptor (hNpr1) antagonism - Pilot CMLD screen (AID 1347052; calls by dose curve;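 also: HEK293 cells with hNpr1 stimulated by hNppA peptide at 0.1 nM; cGMP level read as GloSensor luciferase luminescence after agonist stimulation; series mostly up to about 9.2 µM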)
Chain of Atrial natriuretic peptide receptor 1 (Homo sapiens) (P16066 whole entry, looked up): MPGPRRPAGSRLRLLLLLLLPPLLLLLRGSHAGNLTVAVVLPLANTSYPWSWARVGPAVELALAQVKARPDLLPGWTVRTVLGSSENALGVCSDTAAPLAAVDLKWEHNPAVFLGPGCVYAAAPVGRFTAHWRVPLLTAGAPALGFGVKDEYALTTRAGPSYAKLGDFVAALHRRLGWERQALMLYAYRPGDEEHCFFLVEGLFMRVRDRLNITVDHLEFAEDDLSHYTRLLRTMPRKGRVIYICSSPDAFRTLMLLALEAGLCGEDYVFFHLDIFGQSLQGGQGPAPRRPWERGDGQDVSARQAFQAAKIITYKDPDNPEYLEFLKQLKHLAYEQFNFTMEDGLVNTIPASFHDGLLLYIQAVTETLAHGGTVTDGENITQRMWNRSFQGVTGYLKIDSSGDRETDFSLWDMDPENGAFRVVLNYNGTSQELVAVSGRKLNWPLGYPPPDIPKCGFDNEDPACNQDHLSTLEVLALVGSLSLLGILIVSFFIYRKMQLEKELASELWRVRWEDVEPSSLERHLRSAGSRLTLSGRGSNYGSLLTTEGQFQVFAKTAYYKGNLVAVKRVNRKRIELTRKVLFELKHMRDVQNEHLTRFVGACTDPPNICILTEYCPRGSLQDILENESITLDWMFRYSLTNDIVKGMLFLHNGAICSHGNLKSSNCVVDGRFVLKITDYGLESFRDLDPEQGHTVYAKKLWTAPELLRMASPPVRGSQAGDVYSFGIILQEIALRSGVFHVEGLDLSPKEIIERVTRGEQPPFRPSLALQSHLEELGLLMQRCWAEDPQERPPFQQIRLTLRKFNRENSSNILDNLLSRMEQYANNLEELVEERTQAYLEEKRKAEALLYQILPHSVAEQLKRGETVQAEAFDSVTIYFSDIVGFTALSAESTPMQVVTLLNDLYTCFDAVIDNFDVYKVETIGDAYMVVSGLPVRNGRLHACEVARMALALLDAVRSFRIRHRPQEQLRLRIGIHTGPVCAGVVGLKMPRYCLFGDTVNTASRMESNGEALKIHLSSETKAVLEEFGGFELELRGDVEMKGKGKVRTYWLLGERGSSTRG

Measured: Potency

COC[C@H]1O[C@H](c2ccccc2)C=C[C@H]1OCC=C(C)C
inactive: all assays above

CCOC(=O)CN1C(=O)[C@]2(OCCC=C[C@@H]2C)c2c(Br)cccc21
inactive: all assays above

CCN1C(=O)[C@@H]2[C@H]3[C@H](O)[C@H](O)CC(=NOC[C@@H](C)[C@H](OCc4ccccc4)C(C)C)[C@@H]3CC[C@H]2C1=O
inactive: all assays above

COc1cccc(CC(=O)N2CCc3nc(COc4ccccc4)c4c(c3C2)CO[C@@H](C)C4)c1
inactive: all assays above

COC1=CC2C(=O)C(C(c3ccccc3)C2C)C1(O)c1cccc(OC)c1 (stereo unspecified)
inactive: all assays above

CC(C)CON=C1C[C@@H](O)[C@@H](O)[C@@H]2[C@H]3C(=O)N(Cc4ccc5c(c4)OCO5)C(=O)[C@@H]3CC[C@H]12
inactive: all assays above

COC(=O)[C@H]1[C@@H](c2ccccc2)NC(=O)N(Cc2ccccc2)[C@@H]1C
inactive: all assays above

C=CCOC(=O)N[C@H](c1ccco1)C(C(C)=O)C(C)=O
inactive: all assays above

COC(=O)C1=C(C)N(Cc2ccccc2)C(=O)NC1c1ccccc1 (stereo unspecified)
inactive: all assays above

Cc1cc2c(nc1C)CCCN2CC(O)CN1CCCc2nc(-c3ccc(Br)cc3)ccc21 (stereo unspecified)
inactive: all assays above

COCCN1C(=O)NC(c2ccccc2)C(C(=O)OC)=C1C (stereo unspecified)
inactive: all assays above

CCN1C(=NCc2cc(OC)c(OC)c(OC)c2)N[C@@H](c2ccccc2)[C@H](C(=O)OC)[C@H]1C
inactive: all assays above

CC(=O)OC[C@H]1O[C@H](CC=NO[C@H](C)c2cn([C@@H]3COC[C@@H]3O)nn2)C=C[C@@H]1OC(C)=O
inactive: all assays above

C=C(C)CCCN1C=C(C(C)=O)C(c2ccccc2)NC1=O (stereo unspecified)
inactive: all assays above

Cc1cc2c(c(=O)o1)[C@H]1O[C@](c3ccsc3)(Cc3cc(C#N)ccc31)O2
inactive: all assays above

CCOC(=O)C1=CN(CCc2cn(Cc3ccccc3)nn2)C(=O)NC1c1ccccc1 (stereo unspecified)
inactive: all assays above

CC(C)OC(=O)CC(NC(=O)OC(C)(C)C)c1ccccc1 (stereo unspecified)
inactive: all assays above

CCN1C(=NCCc2ccc(Br)cc2)N[C@@H](c2ccccc2)[C@H](C(=O)OC)[C@H]1C
inactive: all assays above

CCOC(=O)C1=CN(CCNC(=O)OC(C)(C)C)C(=O)NC1c1ccccc1 (stereo unspecified)
inactive: all assays above

CCCCC1=CC2=C(c3ccco3)C(=O)C(C)(OC(=O)c3ccc(OC)cc3)C(=O)C2=CN1Cc1ccccc1 (stereo unspecified)
inactive: all assays above

C=CCN1C(=O)[C@]2(OCCC=C[C@H]2C)c2c(Br)cccc21
inactive: all assays above

COC(=O)[C@H]1O[C@@H](c2cc(OC)c(C)c(OC)c2O)[C@H](C)[C@@H](O)[C@@H]1C
inactive: all assays above

CCN1C(=O)[C@@H]2[C@H]3[C@H](O)[C@H](O)CC(=NO[C@H](C)c4cn([C@H](CO)Cc5ccccc5)nn4)[C@@H]3CC[C@H]2C1=O
inactive: all assays above

CCCCCCCc1cc2ccccc2c(=O)o1
inactive: all assays above

CCOC(=O)NN=C1C[C@@H](O)[C@@H](O)[C@@H]2[C@H]3C(=O)N(c4ccc(F)cc4F)C(=O)[C@@H]3CC[C@H]12
inactive: all assays above

C=CC[C@](C)(Nc1ccc(OC)cc1)C(=O)OCC
inactive: all assays above
